# Results from the supplement of paper PMC10338343.
# ± gives the standard deviation.
# Legend:
# [1] = tested on: MILI (PIWIL2) piRISC loaded with piRNA #1 (26 nt); assay: pre-steady-state target cleavage rate (min^-1); guide: piRNA #1 5'p-UGAGGUAGUAGGUUGUAUAGUAUCCA; higher = faster piRNA-guided slicing of the target; details: auxiliary factor: 500 nM mouse GTSF1
# In short: (§1)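 The method was Cleave-'n-Seq, in which uncleaved targets from a transcribed, DNA-blocked target RNA library were sequenced after exposure to active affinity-purified piRISC carrying one synthetic guide, with or without GTSF1 partner protein. Reactions contained 0.1 nM library, 1 nM piRISC and, where present, 500 nM GTSF1 in HEPES–potassium acetate buffer at 33 °C for 0–8 or 0–960 min. Reads were normalised to depth and to weakly complementary targets, three trials were pooled, and k3 was capped at 0.0001 min^-1. The pre-steady-state cleavage rate came from a burst-and-steady-state fit.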
# [2] = tested on: EfPiwi piRISC loaded with piRNA #1 (26 nt); assay: pre-steady-state target cleavage rate (min^-1); auxiliary factor: 500 nM Ephydatia muelleri Gtsf1; guide: piRNA #1 5'p-UGAGGUAGUAGGUUGUAUAGUAUCCA; MIWI and MILI are mouse PIWI proteins and EfPiwi is from a freshwater sponge; tags in brackets are library labels; higher = faster piRNA-guided slicing of the target
# In short: as §1
sequence,measurement,setting,value
GGAGAGGAUACGUAUACAACCUACUACCUCA,pre-steady-state target cleavage rate,[1],0.0772 ± 0.011
same,pre-steady-state target cleavage rate,[2],0.0803 ± 0.032
GGAGUGGAUAGUUUACAACCUACUACCUCA,pre-steady-state target cleavage rate,[1],0.11 ± 0.0082
same,pre-steady-state target cleavage rate,[2],0.00446 ± 0.0033
GGAGACCAUACUAUACAACCUACUUCCUGA,pre-steady-state target cleavage rate,[1],0.0889 ± 0.02
same,pre-steady-state target cleavage rate,[2],0.00388 ± 0.0027
GGAGACGAUACUAUGCAACCUACUACCUCA,pre-steady-state target cleavage rate,[1],0.21 ± 0.014
same,pre-steady-state target cleavage rate,[2],0.0141 ± 0.0066
GGAGACGAUACUAUACAACCUACUACGUGA,pre-steady-state target cleavage rate,[1],0.0822 ± 0.021
same,pre-steady-state target cleavage rate,[2],0.00515 ± 0.0026
GGAGUGGAUACUAUACAACCUACUCACCUCA,pre-steady-state target cleavage rate,[1],0.166 ± 0.02
same,pre-steady-state target cleavage rate,[2],0.00247 ± 0.0014
GGAGACCAUACUAUACAACCUACACCUCA,pre-steady-state target cleavage rate,[1],0.00885 ± 0.0037
same,pre-steady-state target cleavage rate,[2],0.00776 ± 0.0044
GGAGACGAUACUAUACAACCUACUACCCUCA,pre-steady-state target cleavage rate,[1],0.176 ± 0.021
same,pre-steady-state target cleavage rate,[2],0.00506 ± 0.0015
GGAGACGAUACUAUACAACCUACUGACCUCA,pre-steady-state target cleavage rate,[1],0.118 ± 0.015
same,pre-steady-state target cleavage rate,[2],0.00338 ± 0.0017
GGAGAGGAUACUAUACAAGCUUCUACCUCA,pre-steady-state target cleavage rate,[1],0.0253 ± 0.0037
same,pre-steady-state target cleavage rate,[2],0.0045 ± 0.0024
GGAGUGGUUACUAUACAACCUAGUACCUCA,pre-steady-state target cleavage rate,[1],0.0547 ± 0.01
same,pre-steady-state target cleavage rate,[2],0.00359 ± 0.0015
GGAGUGGAUACUAUACAACCUACUACUUCA,pre-steady-state target cleavage rate,[1],0.103 ± 0.0082
same,pre-steady-state target cleavage rate,[2],0.104 ± 0.042
GGAGUGGAUACUAUACAACCUACAUACCUCA,pre-steady-state target cleavage rate,[1],0.109 ± 0.011
same,pre-steady-state target cleavage rate,[2],0.00344 ± 0.0016
GGAGAGGAUACUAUCCAACCUACUACCUCA,pre-steady-state target cleavage rate,[1],0.232 ± 0.015
same,pre-steady-state target cleavage rate,[2],0.00889 ± 0.004
GGAGACCAUACUAUACAACCUAGUUCCUCA,pre-steady-state target cleavage rate,[1],0.0546 ± 0.018
same,pre-steady-state target cleavage rate,[2],0.00549 ± 0.0029
GGAGUGGAUACUAUAGAAGCUACUACCUCA,pre-steady-state target cleavage rate,[1],0.19 ± 0.011
same,pre-steady-state target cleavage rate,[2],0.00277 ± 0.0019
GGAGACCUUACUAUACAACCUACAACCUCA,pre-steady-state target cleavage rate,[1],0.126 ± 0.016
same,pre-steady-state target cleavage rate,[2],0.00341 ± 0.0024
GGAGAGGAUACUAUACAACCUACUACCGUCA,pre-steady-state target cleavage rate,[1],0.0203 ± 0.0064
same,pre-steady-state target cleavage rate,[2],0.00833 ± 0.0032
GGAGACCAUACUAUACAACCUAAUACCUCA,pre-steady-state target cleavage rate,[1],0.117 ± 0.018
same,pre-steady-state target cleavage rate,[2],0.00857 ± 0.0039
GGAGACCAUACUAUACAACCUACUCCCUCA,pre-steady-state target cleavage rate,[1],0.106 ± 0.017
same,pre-steady-state target cleavage rate,[2],0.00669 ± 0.0039
GGAGACCUUACUAUACAACCUACUACCUCU [g2:g22:cont:t1U],pre-steady-state target cleavage rate,[1],0.177 ± 0.017
same,pre-steady-state target cleavage rate,[2],1.04 ± 0.39
GGAGUGCAUAGUAUACAACCUACUACCUCA,pre-steady-state target cleavage rate,[1],0.125 ± 0.011
same,pre-steady-state target cleavage rate,[2],0.0131 ± 0.0064
GGAGUGGAAACUAUACAACCUACUACCACA,pre-steady-state target cleavage rate,[1],0.129 ± 0.018
same,pre-steady-state target cleavage rate,[2],0.00336 ± 0.0029
GGAGAGGAUACUAUACAACCUACUACGUGA,pre-steady-state target cleavage rate,[1],0.0154 ± 0.004
same,pre-steady-state target cleavage rate,[2],0.00416 ± 0.0019
GGAGAGGAUACUAUACUACCUAGUACCUCA,pre-steady-state target cleavage rate,[1],0.00407 ± 0.0037
same,pre-steady-state target cleavage rate,[2],0.00301 ± 0.0017
GGAGACCUAUCAUAACAACCUACUACCUCA,pre-steady-state target cleavage rate,[1],0.0143 ± 0.0053
same,pre-steady-state target cleavage rate,[2],0.00531 ± 0.0037
GGAGACCAUACUACUACAACCUACUACCUCA,pre-steady-state target cleavage rate,[1],0.137 ± 0.015
same,pre-steady-state target cleavage rate,[2],0.0205 ± 0.0057
GGAGACCAUACUAUACAACCUACAUCCUCA,pre-steady-state target cleavage rate,[1],0.1 ± 0.014
same,pre-steady-state target cleavage rate,[2],0.00325 ± 0.0028
GGAGAGGUUACUAUAGAACCUACUACCUCA,pre-steady-state target cleavage rate,[1],0.157 ± 0.018
same,pre-steady-state target cleavage rate,[2],0.00277 ± 0.0023
GGAGAGGAUACAAUACAACCUACUACCUCA,pre-steady-state target cleavage rate,[1],0.172 ± 0.012
same,pre-steady-state target cleavage rate,[2],0.0112 ± 0.005
GGAGAGGAUACUAUACAACCUACUCACCUCA,pre-steady-state target cleavage rate,[1],0.138 ± 0.016
same,pre-steady-state target cleavage rate,[2],0.00339 ± 0.0021
GGAGACGAUACUAUACAACGUACUACGUCA,pre-steady-state target cleavage rate,[1],0.00557 ± 0.0029
same,pre-steady-state target cleavage rate,[2],0.00379 ± 0.0014
GGAGACGAUUCUAUACAACCUAGUACCUCA,pre-steady-state target cleavage rate,[1],0.07 ± 0.011
same,pre-steady-state target cleavage rate,[2],0.00392 ± 0.0022
GGAGUGGAUUACUAUACAACCUACUACCUCA,pre-steady-state target cleavage rate,[1],0.154 ± 0.0078
same,pre-steady-state target cleavage rate,[2],0.00938 ± 0.0037
GGAGUGGAUACUAUACAACCUACGUACCUCA,pre-steady-state target cleavage rate,[1],0.118 ± 0.014
same,pre-steady-state target cleavage rate,[2],0.00401 ± 0.0015
GGAGACCUUACUAUAUAACCUACUACCUCA,pre-steady-state target cleavage rate,[1],0.124 ± 0.0081
same,pre-steady-state target cleavage rate,[2],0.00964 ± 0.005
GGAGACGAUACUAUACAACCUACUACCUACA,pre-steady-state target cleavage rate,[1],0.178 ± 0.013
same,pre-steady-state target cleavage rate,[2],0.00797 ± 0.0032
GGAGUGGAUACAUUACAACCUACUACCUCA,pre-steady-state target cleavage rate,[1],0.152 ± 0.012
same,pre-steady-state target cleavage rate,[2],0.00715 ± 0.0034
GGAGUGGAUAUAUACAACCUACUACCUCA,pre-steady-state target cleavage rate,[1],0.152 ± 0.01
same,pre-steady-state target cleavage rate,[2],0.0139 ± 0.0066
GGAGUGCAUACUAUUCAACCUACUACCUCA,pre-steady-state target cleavage rate,[1],0.182 ± 0.011
same,pre-steady-state target cleavage rate,[2],0.00471 ± 0.0042
GGAGACCUAACUAUACAACCUACUACCAGA,pre-steady-state target cleavage rate,[1],0.124 ± 0.035
same,pre-steady-state target cleavage rate,[2],0.00445 ± 0.0031
GGAGACGAAUACUAUACAACCUACUACCUCA,pre-steady-state target cleavage rate,[1],0.178 ± 0.015
same,pre-steady-state target cleavage rate,[2],0.0529 ± 0.018
GGAGACCAUACUAUCCAACCUACUACCUCA,pre-steady-state target cleavage rate,[1],0.178 ± 0.017
same,pre-steady-state target cleavage rate,[2],0.00636 ± 0.0033
GGAGACGAUACUAAACAACCUACUACCUGA,pre-steady-state target cleavage rate,[1],0.124 ± 0.02
same,pre-steady-state target cleavage rate,[2],0.00288 ± 0.0022
GGAGACGAAAGUAUACAACCUACUACCUCA,pre-steady-state target cleavage rate,[1],0.108 ± 0.01
same,pre-steady-state target cleavage rate,[2],0.0104 ± 0.0056
GGAGACCAUACUAUACAACCUUCUUCCUCA,pre-steady-state target cleavage rate,[1],0.00848 ± 0.0038
same,pre-steady-state target cleavage rate,[2],0.00613 ± 0.0044
GGAGACCUAUGAUAACAACCUACUACGCUCA,pre-steady-state target cleavage rate,[1],0.00466 ± 0.0023
same,pre-steady-state target cleavage rate,[2],< 0.0001
GGAGUGGAUACUAUACAAGCUACUAGCUCA,pre-steady-state target cleavage rate,[1],0.0419 ± 0.0091
same,pre-steady-state target cleavage rate,[2],0.00331 ± 0.0021
GGAGAGGAUACUAUACAACCUACUACCUCA [g2:g25:cont:t1A],pre-steady-state target cleavage rate,[1],0.206 ± 0.017
same,pre-steady-state target cleavage rate,[2],0.0912 ± 0.033
GGAGAGGUUACUAAACAACCUACUACCUCA,pre-steady-state target cleavage rate,[1],0.142 ± 0.013
same,pre-steady-state target cleavage rate,[2],0.00353 ± 0.0034
GGAGAGGACACUAUACAACCUACUACCUCA,pre-steady-state target cleavage rate,[1],0.185 ± 0.016
same,pre-steady-state target cleavage rate,[2],0.0224 ± 0.0085
GGAGACGAUACUGAUACAACCUACUACCUCA,pre-steady-state target cleavage rate,[1],0.203 ± 0.018
same,pre-steady-state target cleavage rate,[2],0.00712 ± 0.0036
GGAGACCUAUCUAUACACCCUACUACCUCA,pre-steady-state target cleavage rate,[1],0.0257 ± 0.006
same,pre-steady-state target cleavage rate,[2],0.00728 ± 0.0037
GGAGACCAUUACUAUACAACCUACUACCUCA,pre-steady-state target cleavage rate,[1],0.137 ± 0.012
same,pre-steady-state target cleavage rate,[2],0.148 ± 0.044
GGAGACCUAACUAUACAACCUACUACCUACA,pre-steady-state target cleavage rate,[1],0.165 ± 0.023
same,pre-steady-state target cleavage rate,[2],0.00795 ± 0.0042
GGAGAGGAUACUAUUCAACCUACUACCUGA,pre-steady-state target cleavage rate,[1],0.0595 ± 0.0098
same,pre-steady-state target cleavage rate,[2],0.00319 ± 0.0018
GGAGACGAUACUAUACAACCUACUACUUCA,pre-steady-state target cleavage rate,[1],0.162 ± 0.013
same,pre-steady-state target cleavage rate,[2],0.00983 ± 0.0039
GGAGAGGAUACUAUACAACCUAACUACCUCA,pre-steady-state target cleavage rate,[1],0.0231 ± 0.0035
same,pre-steady-state target cleavage rate,[2],0.00656 ± 0.0027
GGAGACCUAUCUAUGACAACCUACUACCUCA,pre-steady-state target cleavage rate,[1],0.0545 ± 0.0096
same,pre-steady-state target cleavage rate,[2],0.00594 ± 0.0037
GGAGAGGAUACUAUACCACCUACUACCUCA,pre-steady-state target cleavage rate,[1],0.212 ± 0.019
same,pre-steady-state target cleavage rate,[2],0.00648 ± 0.003
